Compound activity from PubChem.
DAX1 inh-1 = inhibitors of DAX1 repression of SF-1 activated StAR promoter; 370,000 compounds, 1.1% hits; inhibition, % at 6.8 µM; HEK293T StAR-luciferase reporter, SF-1/DAX-1 repression relief;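 active means inhibition above the mean over all tested compounds plus 3 SD, cut at about 3.6% in these data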;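 further: 0% = DAX-1 cells with DMSO and 100% = cells lacking DAX-1 with DMSO; higher inhibition means more luminescence from relief of DAX-1 repression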
hgDAF12 agonist = agonists of H. glycines DAF-12 nuclear receptor. AID 687014. activation, % at 6.8 µM. 370,000 compounds, 1.8% hits. HEK293 GAL4-hgDAF12 UAS-luciferase reporter, agonist luminescence; normalized to butyrate control;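 active means activation above a cutoff set at the mean of all screened compounds plus 3 SD, cut at about 10% in these data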;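 further: 0% = DMSO wells and 100% = sodium butyrate wells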
hcDAF-12 act = activates DAF-12 receptor from parasite H. contortus | HEK293 hcDAF-12 lit1-tk-luc reporter, luminescence; 0% DMSO, 100% Δ7-dafachronic acid | activation, % at 6.8 µM | 370,000 compounds, 1.4% hits;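 active means activation above the mean of all tested compounds plus 3 SD, cut at about 5.5% in these data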;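 further: 100% = response to 3 µM Δ7-dafachronic acid high control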
DAX1 inh-2 = inhibitors of human orphan nuclear receptor DAX1 (NR0B1) | P51843 | HEK293 Gal4-DAX1 luciferase reporter, luminescence | inhibition, % at 6.75 µM | 340,000 compounds, 0.99% hits | AID 504766;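 active means inhibition above the mean over all tested compounds plus 3 SD, cut at about 4.2% in these data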;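 further: 0% = DAX1-transfected cells with DMSO and 100% = empty-vector control cells with DMSO; inhibition shows as a rise in luminescence from relieved DAX1 repression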
Target sequence (P51843 207-470 limits assumed): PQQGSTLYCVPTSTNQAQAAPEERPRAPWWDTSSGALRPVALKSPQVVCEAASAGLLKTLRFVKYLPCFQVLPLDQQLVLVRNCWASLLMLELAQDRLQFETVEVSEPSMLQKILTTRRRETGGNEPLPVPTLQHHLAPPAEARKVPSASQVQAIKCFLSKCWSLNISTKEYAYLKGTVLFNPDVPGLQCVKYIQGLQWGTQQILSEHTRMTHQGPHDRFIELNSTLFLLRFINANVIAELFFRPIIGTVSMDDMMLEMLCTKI
ssDAF12 agonist = activates DAF-12 receptor from parasite S. stercoralis; 370,000 compounds, 1% hits; activation, % at 6.8 µM; HEK293 ssDAF-12/GRIP1 lit1-tk-luc reporter, luminescence; % of 3 µM dafachronic acid response;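 active means activation above the mean over all tested compounds plus 3 SD, cut at about 0.9% in these data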;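 further: 0% = DMSO-only wells and 100% = 3 µM delta7-dafachronic acid wells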
* = called active by the depositor; / = no result shown. This is a sample that favours compounds with a hit; in the whole collection about 4.1% have one here.

SMILES	DAX1 inh-1	hgDAF12 agonist	hcDAF-12 act	DAX1 inh-2	ssDAF12 agonist
CC1CC1C(=O)Nc1nc(-c2cccs2)c(-c2cccs2)s1 (centres undefined)	-0.2	2.2	5.1	0.5	2.0*
C[C@H]1CN(C(=O)OC(C)(C)C)CCN1c1ccc(Br)c(C#N)c1	-2.2	-2.2	-2.0	/	-2.0
CC(C)CNC(=O)c1cc(-c2ccco2)on1	0.7	6.6	2.4	0.4	-1.4
CCCNC(=O)CCn1nc(-c2ccc(Cl)cc2)c2ccccc2c1=O	0.1	4.4	-1.6	5.4*	-2.0
CCOc1[nH]n(-c2ccccc2)c(=O)c1C=Nc1ccccc1	-0.6	2.9	-1.5	0.8	-1.3
CCN(CC)S(=O)(=O)c1ccc2c(c1)c(=O)c(C(=O)NCCCN(C)c1ccccc1)cn2C	0.8	1.0	-2.0	0.8	-1.9
O=c1c2ccccc2nc2ccc(NCc3ccco3)nn12	3.3	9.2	2.6	5.2*	-0.1
Cc1cc(C(=O)Nc2cccc3cccnc23)ccc1[N+](=O)[O-]	-0.2	3.8	5.9*	0.3	0.4
COc1cc2ccc(=O)oc2cc1OCC(O)C(C)(C)O (centres undefined)	0.2	1.0	-1.2	3.0	-1.7
c1ccc(-c2nnc(-c3ccncc3)o2)cc1	1.0	3.4	2.1	-0.2	-0.8
O=C(O)CCc1ccc(S(=O)(=O)Nc2ccccc2C(=O)NCCc2ccccc2)cc1	0.9	9.6	5.3	0.7	1.0*
CCC(=O)N=c1sc2c(OC)ccc(OC)c2n1C	1.1	-0.8	0.7	0.1	-1.0
COc1cccc(N2CCN(C(=O)COc3cc(=O)n(C)c4ccccc34)CC2)c1	-0.5	-2.8	0.0	/	-0.9
COc1ccc(C(=O)N[C@@H]2CC[C@@]34CCCN3C(=O)CCC[C@H]4[C@H]2C)cc1	/	0.0	-1.2	/	-1.8
CCC1SC(CC)C(=O)N(CC(=O)Nc2ccc3c(c2)OCO3)C1=O (centres undefined)	-0.5	-0.9	4.0	2.4	-1.2
COC(=O)[C@]12C[C@H](CC(=O)N3CCCC3)C(=O)N(CCC3=CCCCC3)C1=C[C@H](C(C)(C)C)O[C@@H]2C	-1.5	-1.0	-2.8	/	-0.8
CCn1c(=O)c(C(=O)NCc2ccc(F)cc2)c(O)c2ccccc21	-0.5	-0.8	-1.0	4.7*	-0.6
C=CCc1cccc2cc(C(=O)Nc3ccc(S(=O)(=O)Nc4nnc(CC)s4)cc3)c(=O)oc12	0.8	-2.3	4.1	-0.7	-1.0
O=C(/C=C/Nc1ccc(F)c(Cl)c1)c1ccccc1	2.3	5.7	6.3*	2.4	-0.1
O=C(CCn1nnc(-c2cccs2)n1)N1CCCCC1	1.6	4.6	-1.0	/	-0.6
Cn1c(=O)[nH]c(=O)c2c1nc(NCc1ccco1)n2CCCc1ccccc1	0.2	1.0	-0.5	4.5*	-0.6
CC(=O)Nc1nc(-c2ccc3c(c2)CCO3)cs1	0.5	11.5*	2.5	-0.1	-1.1
O=C(N/N=C/c1ccc(Br)s1)Nc1ccccc1	1.3	11.2*	2.7	-0.3	-0.8
CCOC(=O)c1c(NC(=O)CCS(=O)(=O)c2ccccc2)sc2c1CCN(C(C)C)C2	4.0*	-0.3	1.7	-0.5	-1.1
O=C1COc2ccc(OCc3ccc(F)cc3)cc21	1.3	12.2*	4.9	1.1	0.5
SMILES	DAX1 inh-1	hgDAF12 agonist	hcDAF-12 act	DAX1 inh-2	ssDAF12 agonist
CCN(CCN(C)C)C(=O)Cn1ncc2c1-c1cc(C)ccc1OC2	-0.2	1.9	-0.5	5.6*	-0.6
COc1ccc(N2C(=O)[C@H]3[C@@H](C2=O)C2c4ccccc4C=NN2[C@H]3C(=O)C(C)(C)C)cc1 (some centres undefined)	-0.2	0.0	-1.2	5.6*	-1.6
COc1cccc(/C(O)=C2/C(=O)C(=O)N(CCN(C)C)C2c2ccccn2)c1 (centres undefined)	0.3	0.5	0.3	1.1	-0.7
COC(=O)c1ccc2nc(-c3ccc(S(C)(=O)=O)cc3)cn2c1	0.1	-0.5	0.2	3.9	-1.5
O=C(OCc1cn(Cc2ccc(F)cc2F)nn1)N1CCOCC1	-1.8	0.2	-1.3	/	-0.9
CC(C)NC(=O)N[C@H]1C[C@@H]2O[C@@H](CO)CC[C@@H]2O[C@@H]1CCc1ccc(-c2ccccc2F)cc1	0.2	-2.4	-1.8	/	-0.5
